The text below walks through data of PubChem BioAssay (NCATS).

A short description of assay [1]: S16 Schwann cell viability assay (CellTiter-Glo assay) (AID 624031).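 Further: cellular ATP luminescence as a viability measure; nearly all actives have a fitted effect of over 70% in size.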 The gist of the method:
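CellTiter-Glo ATP luminescence counter-screen in untransfected S16 rat Schwann cells, 24h compound exposure at 37 degree Celsius after overnight seeding (500-750 cells/well); response scaled between cell-free wells and DMSO (0% activity), curves classed by r2 and magnitude.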

A further assay has as its system 3D7. Kind of assay: qHTS profiling for inhibitors of Plasmodium falciparum proliferation (AID 504749). Further: nearly all actives have a fitted effect of over 60% in size. Particulars: P. falciparum in erythrocytes, SYBR Green DNA, 72 h; series mostly up to 28.7 µM. Summed up: (§1)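 Infected RBCs, 0.3% parasitemia/2.5% Hct final; cpd 72 h, 37 C, 5% CO2; lysis buffer with saponin/triton/SYBR Green I, o/n RT dark; FI 485/535; norm. to artemisinin (0.29 uM) and DMSO.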

A further assay deals with 7G8. Described as above. Particulars: P. falciparum in erythrocytes, SYBR Green DNA, 72 h; series mostly up to 28.7 µM. Summed up:
as §1

The next assay deals with C2A. The assay is described as above. The following applies: P. falciparum in erythrocytes, SYBR Green DNA, 72 h; series mostly up to 28.7 µM. The gist of the method:
as §1

The subject of another assay is CP194. The assay is described as above. The following applies: P. falciparum in erythrocytes, SYBR Green DNA, 72 h; series mostly up to 28.7 µM. The gist of the method:
as §1

The test system of the next assay is CP217. Described as above. The following applies: P. falciparum in erythrocytes, SYBR Green DNA, 72 h; series mostly up to 28.7 µM. Summed up: as §1
In the next assay the test system is CP237. The assay is described as above. The following applies: P. falciparum in erythrocytes, SYBR Green DNA, 72 h; series mostly up to 28.7 µM. Summed up:
as §1

Another assay deals with CP250. Described as above. The following applies: P. falciparum in erythrocytes, SYBR Green DNA, 72 h; series mostly up to 28.7 µM. Summed up: as §1
The next assay relates to CP252. The assay is described as above. Particulars: P. falciparum in erythrocytes, SYBR Green DNA, 72 h; series mostly up to 28.7 µM. The gist of the method:
as §1

For a further assay, the system named is CP256. The assay is described as above. Particulars: P. falciparum in erythrocytes, SYBR Green DNA, 72 h; series mostly up to 28.7 µM. Summed up: as §1
In a further assay the test system is CP260. The assay is described as above. The following applies: P. falciparum in erythrocytes, SYBR Green DNA, 72 h; series mostly up to 28.7 µM. Summed up:
as §1

The test system of the next assay is Dd2. The assay is described as above. Particulars: P. falciparum in erythrocytes, SYBR Green DNA, 72 h; series mostly up to 28.7 µM. The gist of the method:
as §1

The next assay deals with ECU. The description is as above. Particulars: P. falciparum in erythrocytes, SYBR Green DNA, 72 h; series mostly up to 28.7 µM. Summed up:
as §1

The next assay concerns ICS. The description is as above. The following applies: P. falciparum in erythrocytes, SYBR Green DNA, 72 h; series mostly up to 28.7 µM. Summed up: as §1
The subject of another assay is JCK. The assay is described as above. The following applies: P. falciparum in erythrocytes, SYBR Green DNA, 72 h; series mostly up to 28.7 µM. The gist of the method: as §1
A further assay has as its system N140. The assay is described as above. Particulars: P. falciparum in erythrocytes, SYBR Green DNA, 72 h; series mostly up to 28.7 µM. The gist of the method: as §1
Another assay concerns P93_24. The description is as above. Particulars: P. falciparum in erythrocytes, SYBR Green DNA, 72 h; series mostly up to 28.7 µM. Summed up:
as §1

In a further assay the test system is SC27B. Described as above. The following applies: P. falciparum in erythrocytes, SYBR Green DNA, 72 h; series mostly up to 28.7 µM. Summed up: as §1
Assay [2] in a line: S16 Schwann cell PMP22 intronic element firefly luciferase assay (AID 624032). Further: nearly all actives have a fitted effect of over 30% in size. Further: potency means the concentration at half of the fitted maximal effect. Summed up: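 Luciferase reporter of PMP22 intronic-element expression in stably transfected S16 rat Schwann cells, read by ONE-Glo luminescence after 24 h compound exposure at 37 C. Activity scaled between DMSO (0%) and positive-control PTC124; concentration-effect curves quality-classified.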
For assay [3], the target named is Cytochrome P450 2C19 (Homo sapiens) (UniProt P33261). Kind of assay: qHTS Assay for Inhibitors and Substrates of Cytochrome P450 2C19 (AID 899). Further: potency means the concentration at half of the fitted maximal effect; nearly all actives have a fitted effect of over 60% in size. Summed up:
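Luminescence readout of luciferin formed from 10uM Luciferin-H EGE (KM level) by 5 nM CYP2C19 in 50mM KPO4. 60 min NADPH-driven reaction at 37C after 10 min compound preincubation; data scaled to 57uM ketoconazole inhibition.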

The structures appear in SMILES notation. Records with an inconclusive call do not appear. The source made the active and inactive calls. The call rests on the fitted dose curve; in most records, active means well fitted curve in the direction sought with a large enough effect; inconclusive means small, poorly fitted or top-dose-only effect, or another doubt; inactive means no such curve, though single readings can be large; an effect the other way counts as inactive or inconclusive.

Cytochrome P450 2C19 (Homo sapiens), sequence (P33261 whole entry, looked up): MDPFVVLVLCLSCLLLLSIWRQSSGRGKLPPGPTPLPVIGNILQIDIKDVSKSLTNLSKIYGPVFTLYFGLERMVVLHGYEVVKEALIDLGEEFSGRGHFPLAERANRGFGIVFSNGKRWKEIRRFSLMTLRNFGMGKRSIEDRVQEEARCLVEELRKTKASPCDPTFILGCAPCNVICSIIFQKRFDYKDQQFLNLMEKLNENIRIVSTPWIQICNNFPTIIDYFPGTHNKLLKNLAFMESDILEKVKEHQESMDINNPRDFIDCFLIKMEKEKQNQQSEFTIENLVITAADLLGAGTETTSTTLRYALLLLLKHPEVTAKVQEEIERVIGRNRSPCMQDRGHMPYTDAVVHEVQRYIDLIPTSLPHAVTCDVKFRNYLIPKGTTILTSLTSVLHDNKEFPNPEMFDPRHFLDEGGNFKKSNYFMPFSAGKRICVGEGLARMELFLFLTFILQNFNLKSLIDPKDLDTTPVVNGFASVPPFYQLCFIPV

Turning to `CN(C)CCCCCCN(C)C`, the Potency result (in assay [1]; with 3D7; in the assay with 7G8; with C2A; with CP194; in the assay with CP217) was “inactive” each time. The Potency result in the assay with CP237, in the assay with CP250, in the assay with CP252, in the assay on CP256, with CP260 and in the assay with Dd2 was “inactive” throughout. Besides, the Potency entry with ECU, in the assay with ICS, with JCK, with N140, with P93_24 and with SC27B was “inactive” each time.

Take `S=C1NC=NC2N=CNC12` (stereo not drawn): the Potency entry (in assay [1]; in the assay with 3D7; with C2A; in the assay on CP217; in the assay on CP237; in the assay with CP250) was “inactive” throughout. Also, the Potency result with CP252, in the assay with CP256, in the assay on CP260, with Dd2, in the assay on ECU and with ICS was “inactive” each time. Also, the Potency result in the assay with JCK, in the assay on N140, with P93_24 and in the assay on SC27B was “inactive” throughout. Also, the Potency in assay [2] is 2870 nM (active).

Regarding `Nc1nc(Cl)nc2c1ncn2C1CC(O)C(CO)O1` (stereo not drawn), the Potency entry in the assay on CP194 is “inactive”.

For the compound `C1OCOCO1`, the Potency result (in assay [1]; in assay [2]; in the assay with 3D7; in the assay on 7G8; in the assay on C2A; in the assay with CP217) was “inactive” each time. Besides, the Potency result in the assay on CP237, in the assay with CP250, in the assay on CP252, in the assay on CP256, in the assay with CP260 and in the assay with Dd2 was “inactive” throughout. Also, the Potency result in the assay with ECU, in the assay on ICS, in the assay on JCK, in the assay with N140, with P93_24 and in the assay with SC27B was “inactive” each time.

On to `CC1(C)S[C@@H]2[C@H](NC(=O)COc3ccccc3)C(=O)N2[C@H]1C(=O)O`, for which the Potency result (in assay [2]; with 3D7; in the assay with 7G8; with C2A; in the assay with CP194; in the assay on CP217) was “inactive” throughout. The Potency result in the assay with CP237, in the assay on CP250, in the assay with CP252, with CP256, with CP260 and in the assay on Dd2 was “inactive” throughout. Further, the Potency result in the assay on ECU, with ICS, in the assay with JCK, with N140, with P93_24 and in the assay on SC27B was “inactive” in each case.

`COc1cccc(Cn2c(=O)c(CCc3ccccc3)nc3cnc(N(C)C)nc32)c1`: the Potency in assay [3] is 794 nM (active).

As for `COc1ccc(CNc2ncncc2-c2ccccc2OC)c(OC)c1`, in [3], the Potency was 2000 nM (active).

On to `COc1ccc2[nH]cc(CCNc3nc(-c4ccccc4OC)nc4ccccc34)c2c1`, for which the Potency in assay [3] was 5010 nM (active).

Regarding `COc1ccc2[nH]cc(CCNc3ncncc3-c3ccccc3C(F)(F)F)c2c1`, the Potency in assay [3] is 251 nM (active).

On to `CC(C)(CO)C(O)C(=O)NCCCC(=O)O` (stereo not drawn), for which the Potency result in [1] and in assay [2] was “inactive” in each case.
